Test results reported in the supplement of paper PMC8728848.
Only a selection was taken, and the strongest signals are over-represented in it overall.

Columns and labels:
Experiment in all cases: glycan array binding signal (z-score within array); higher = stronger binding
Details in all cases: glycan notation: IUPAC condensed, linker removed
GalNAc(a1-3)Gal = target: GalNAc(a1-3)Gal
Procedure, shortened: (§1)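 Columns mapping to the same glycan were averaged after glycan names were converted to IUPAC-condensed notation. The data come from 3228 arrays in the Consortium for Functional Glycomics database, limited to those with an available protein sequence. Binding is reported as a within-array Z-score averaged across arrays of one protein sequence and across linkers.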

GalNAc(a1-3)GalNAc = target: GalNAc(a1-3)GalNAc
Procedure, shortened: as §1

[1] = target: GalNAc(a1-3)GalNAc(a1-3)Gal(a1-4)Gal(b1-4)GlcNAc
Procedure, shortened: as §1

[2] = target: GalNAc(a1-3)GalNAc(b1-3)Gal(a1-4)Gal(b1-4)GlcNAc
Procedure, shortened: as §1

Glc(b1-4)Glc = target: Glc(b1-4)Glc
Procedure, shortened: as §1

Glc(b1-6)Glc = target: Glc(b1-6)Glc
Procedure, shortened: as §1

GlcA(b1-3)Gal = target: GlcA(b1-3)Gal
Procedure, shortened: as §1

[3] = target: GlcA3S(b1-3)Gal(b1-4)GlcNAc(b1-3)Gal(b1-4)Glc
Procedure, shortened: as §1

[4] = target: GlcNAc(a1-3)Gal(b1-4)GlcNAc
Procedure, shortened: as §1

[5] = target: GlcNAc(a1-4)Gal(b1-4)GalNAc
Procedure, shortened: as §1

[6] = target: GlcNAc(a1-4)Gal(b1-4)GlcNAc(b1-3)Gal(b1-4)GlcNAc
Procedure, shortened: as §1

[7] = target: GlcNAc(a1-4)Gal(b1-4)GlcNAc(b1-3)Gal(b1-4)GlcNAc(b1-3)Gal(b1-4)GlcNAc
Procedure, shortened: as §1

[8] = target: GlcNAc(b1-2)[GlcNAc(b1-4)]Man(a1-3)[GlcNAc(b1-4)][GlcNAc(b1-2)[GlcNAc(b1-6)]Man(a1-6)]Man(b1-4)GlcNAc(b1-4)[Fuc(a1-6)]GlcNAc
Procedure, shortened: as §1

[9] = target: GlcNAc(b1-2)[GlcNAc(b1-6)]Man(a1-6)[GlcNAc(b1-2)Man(a1-3)][GlcNAc(b1-4)]Man(b1-4)GlcNAc(b1-4)GlcNAc
Procedure, shortened: as §1

[10] = target: GlcNAc(b1-3)Gal(b1-4)GlcNAc(b1-3)Gal(b1-4)GlcNAc(b1-2)Man(a1-3)[GlcNAc(b1-3)Gal(b1-4)GlcNAc(b1-3)Gal(b1-4)GlcNAc(b1-2)Man(a1-6)]Man(b1-4)GlcNAc(b1-4)[Fuc(a1-6)]GlcNAc
Procedure, shortened: as §1

[11] = target: GlcNAc(b1-3)Gal(b1-4)GlcNAc(b1-3)Gal(b1-4)GlcNAc(b1-3)Gal(b1-4)GlcNAc(b1-2)Man(a1-3)[GlcNAc(b1-3)Gal(b1-4)GlcNAc(b1-3)Gal(b1-4)GlcNAc(b1-3)Gal(b1-4)GlcNAc(b1-2)Man(a1-6)]Man(b1-4)GlcNAc(b1-4)GlcNAc
Procedure, shortened: as §1

[12] = target: GlcNAc(b1-3)Gal(b1-4)GlcNAc(b1-3)Gal(b1-4)GlcNAc(b1-3)Gal(b1-4)GlcNAc(b1-2)Man(a1-3)[GlcNAc(b1-3)Gal(b1-4)GlcNAc(b1-3)Gal(b1-4)GlcNAc(b1-3)Gal(b1-4)GlcNAc(b1-2)Man(a1-6)]Man(b1-4)GlcNAc(b1-4)[Fuc(a1-6)]GlcNAc
Procedure, shortened: as §1

Kdn(a2-3)Gal(b1-4)GlcNAc = target: Kdn(a2-3)Gal(b1-4)GlcNAc
Procedure, shortened: as §1

[13] = target: Neu5Ac(a2-3)Gal(b1-3)GalNAc(b1-3)Gal(a1-4)Gal(b1-4)Glc
Procedure, shortened: as §1

[14] = target: Neu5Ac(a2-3)Gal(b1-3)GalNAc(b1-4)[Neu5Ac(a2-8)Neu5Ac(a2-3)]Gal(b1-4)Glc
Procedure, shortened: as §1

[15] = target: Neu5Ac(a2-3)Gal(b1-3)[Fuc(a1-4)]GlcNAc(b1-3)Gal(b1-4)[Fuc(a1-3)]GlcNAc
Procedure, shortened: as §1

[16] = target: Neu5Ac(a2-3)Gal(b1-4)GlcNAc(b1-3)Gal(b1-4)GlcNAc
Procedure, shortened: as §1

[17] = target: Neu5Ac(a2-3)Gal(b1-4)GlcNAc(b1-3)Gal(b1-4)GlcNAc(b1-3)Gal(b1-4)GlcNAc
Procedure, shortened: as §1

[18] = target: Neu5Ac(a2-3)Gal6S(b1-4)GlcNAc
Procedure, shortened: as §1

[19] = target: Neu5Ac(a2-6)Gal(b1-4)GlcNAc(b1-2)Man(a1-3)[Gal(b1-4)GlcNAc(b1-2)Man(a1-6)]Man(b1-4)GlcNAc(b1-4)GlcNAc
Procedure, shortened: as §1

[20] = target: Neu5Ac(a2-6)Gal(b1-4)GlcNAc(b1-3)Gal(b1-4)GlcNAc(b1-3)Gal(b1-4)GlcNAc(b1-2)Man(a1-3)[Neu5Ac(a2-6)Gal(b1-4)GlcNAc(b1-3)Gal(b1-4)GlcNAc(b1-3)Gal(b1-4)GlcNAc(b1-2)Man(a1-6)]GalNAc
Procedure, shortened: as §1

[21] = target: Neu5Ac(a2-6)Gal(b1-4)GlcNAc(b1-3)Gal(b1-4)[Fuc(a1-3)]GlcNAc(b1-3)Gal(b1-4)[Fuc(a1-3)]GlcNAc
Procedure, shortened: as §1

Neu5Ac(b2-6)GalNAc = target: Neu5Ac(b2-6)GalNAc
Procedure, shortened: as §1

[22] = target: Neu5Ac9Ac(a2-6)Gal(b1-4)GlcNAc
Procedure, shortened: as §1

B1: HPA (Helix pomatia), Q575S3 (protein)
chain: MWAHLTGLLLICALSLSAAQRAQTGEIDCGSDSSWPKDPSDNPNRDNTREIVKHVTFSPQFCREPKVILSVTTLDAEHTKNLRYEARLKSVSPSGLSASCYSWHDGTIYRMKLSWLAVED
glycan array binding signal (z-score) (GalNAc(a1-3)Gal): 4.18 | glycan array binding signal (z-score) (GalNAc(a1-3)GalNAc): 4.53 | glycan array binding signal (z-score) [1]: 5.04 | glycan array binding signal (z-score) [2]: 5.7 | glycan array binding signal (z-score) (Glc(b1-4)Glc): -0.26 | glycan array binding signal (z-score) (Glc(b1-6)Glc): -0.266 | glycan array binding signal (z-score) (GlcA(b1-3)Gal): -0.262 | glycan array binding signal (z-score) [3]: -0.256 | glycan array binding signal (z-score) [4]: 4.69 | glycan array binding signal (z-score) [5]: 1.46 | glycan array binding signal (z-score) [6]: 4.37 | glycan array binding signal (z-score) [7]: 4.21 | glycan array binding signal (z-score) [8]: 0.175 | glycan array binding signal (z-score) [9]: -0.24 | glycan array binding signal (z-score) [10]: -0.243 | glycan array binding signal (z-score) [11]: -0.257 | glycan array binding signal (z-score) [12]: -0.241 | glycan array binding signal (z-score) (Kdn(a2-3)Gal(b1-4)GlcNAc): -0.262 | glycan array binding signal (z-score) [13]: -0.243 | glycan array binding signal (z-score) [14]: -0.245 | glycan array binding signal (z-score) [15]: -0.209 | glycan array binding signal (z-score) [16]: -0.267 | glycan array binding signal (z-score) [17]: -0.265 | glycan array binding signal (z-score) [18]: -0.273 | glycan array binding signal (z-score) [19]: -0.261 | glycan array binding signal (z-score) [20]: -0.164 | glycan array binding signal (z-score) [21]: -0.253 | glycan array binding signal (z-score) (Neu5Ac(b2-6)GalNAc): -0.269 | glycan array binding signal (z-score) [22]: -0.274
